Screening results: PubChem BioAssay, National Center for Advancing Translational Sciences (NCATS)
Shown are actives, neighbours in structure and some others; about 10% of the full set was active somewhere.
PNC assembly inh: High Content Assay for Compounds that inhibit the Assembly of the Perinucleolar Compartment; activity change (PNC), negative = inhibition, % at 10 µM; hit rate 3.1% among 140,000; PC3M PTB-GFP, PNC prevalence imaging, 16 h; stronger effect = lower value;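 active = readout at or below -70, meaning at least 70% loss of cells showing the perinucleolar compartment, a nuclear body marking cancer cells; inconclusive = readout between -30 and a set limit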;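 also: plate controls were DMSO wells for no effect and camptothecin positive control wells for full effect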
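Compounds are pinned in duplicate onto adhered PC3M cells stably expressing GFP-tagged PTB and incubated 16 h at 37 C. Cells are then fixed, nuclei stained with Hoechst, and PNC-positive cells counted.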
Luc counter: Counterscreen for Luciferase (Kinase-Glo TM) Inhibition; Kinase-Glo luciferase, ATP luminescence, 8 min; Potency, µM (titrated, usually from 38.3 µM), for inactives: top-dose activity change, negative = inhibition, usual class: inhibitors; hit rate 0.28% among 200,000; AID 1379, 2008; active = well fitted inhibition curve with a large enough effect; inconclusive = small, poorly fitted or top-dose-only effect; also: potency is read from the fitted curve at half-maximal effect; nearly all actives have a fitted effect of over 60% in size
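Recombinant Kinase-Glo luciferase, 10 uM ATP (linear range), luciferin; imidazole pH 7.2 / KCl / MgCl2 / Tween / BSA buffer; 8 min RT; luminescence.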
ALDH1A1 inh: qHTS Assay for Inhibitors of Aldehyde Dehydrogenase 1 (ALDH1A1); Aldehyde dehydrogenase 1A1 (Homo sapiens), P00352; Purified ALDH1A1, NADH fluorescence, propionaldehyde substrate; Potency, µM (series often up to 75.3 µM), inactives show top-dose activity, negative = inhibition, most hits filed as inhibitors; hit rate 7.3% among 220,000; AID 1030, 2008;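 also: potency is read from the fitted curve at half-maximal effect; plate controls were no enzyme wells and a reference inhibitor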
Lamin A splicing: qHTS Assay for Modulators of Lamin A Splicing. hit rate 0.01% among 200,000. HeLa LMNA splicing GFP/RFP minigene ratio, 48 h. Potency, µM (highest dose often 46.1 µM), for inactives: at the top dose ratio change, negative = inhibition, hits mostly inhibitors; active = well fitted inhibition curve with a large enough effect in the signal ratio, with a control signal flat, not every such curve was filed as active; inconclusive = small, poorly fitted or top-dose-only effect, or effect the other way, or a change in a side signal; the % refers to the signal ratio; also: potency is read from the fitted curve at half-maximal effect
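S3 HeLa cells stably expressing lamin A-EGFP splicing minigene plus DsRed2, 600 cells/well, 48 h compound exposure at 37C. Laser-scanning cytometry; analysed as GFP (500-530 nm)/RFP (575-640 nm) total intensity ratio; 0.5% DMSO vehicle.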
HPGD block: qHTS Assay for Inhibitors of HPGD (15-Hydroxyprostaglandin Dehydrogenase) | hit rate 4.3% among 150,000 | Potency, µM, for inactives: top-dose activity change, negative = inhibition, most hits filed as inhibitors | AID 894, 2007 | 15-hydroxyprostaglandin dehydrogenase [NAD(+)] (Homo sapiens), P15428 | purified HPGD, NADH fluorescence kinetic, PGE2 substrate; also: potency is read from the fitted curve at half-maximal effect
Target sequence (P15428 whole entry, looked up): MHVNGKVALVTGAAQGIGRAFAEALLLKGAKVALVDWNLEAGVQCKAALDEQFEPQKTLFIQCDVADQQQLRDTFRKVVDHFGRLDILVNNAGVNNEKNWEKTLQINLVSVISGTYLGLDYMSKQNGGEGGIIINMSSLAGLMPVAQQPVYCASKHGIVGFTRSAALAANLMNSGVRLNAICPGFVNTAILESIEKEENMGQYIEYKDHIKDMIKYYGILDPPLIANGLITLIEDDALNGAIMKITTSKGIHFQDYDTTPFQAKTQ
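20 nM HPGD preincubated 15 min at room temperature with compound in 50 mM Tris-HCl pH 8, 0.01% Tween 20. Started with 1 mM NAD+ and 30 uM prostaglandin E2; NADH fluorescence (360/450 nm) read 5 times over 30-s intervals, last minus first.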
IMPase cell inh: qHTS Assay for Identifying the Cell-Membrane Permeable IMPase Inhibitors. CHO-M1 cells, IP1 accumulation, HTRF TR-FRET ratio. inhibition (IP1 accumulation), % at 46.1 µM. 120,000 tested, under 10 active. AID 901, 2007; active = well fitted curve in the direction sought with a large enough effect in the signal ratio, not every such curve was filed as active; inconclusive = small, poorly fitted or top-dose-only effect, or a change in a side signal; inactive = no such curve, though single readings can be large or run the other way; the % refers to the signal ratio;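 also: cells stimulated with carbachol in lithium chloride buffer; plate controls were DMSO basal wells for no effect and reference inhibitor wells for full effect; higher means more IMPase inhibition seen as more IP1 and lower FRET ratio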
Target sequence (P97697 whole entry, looked up): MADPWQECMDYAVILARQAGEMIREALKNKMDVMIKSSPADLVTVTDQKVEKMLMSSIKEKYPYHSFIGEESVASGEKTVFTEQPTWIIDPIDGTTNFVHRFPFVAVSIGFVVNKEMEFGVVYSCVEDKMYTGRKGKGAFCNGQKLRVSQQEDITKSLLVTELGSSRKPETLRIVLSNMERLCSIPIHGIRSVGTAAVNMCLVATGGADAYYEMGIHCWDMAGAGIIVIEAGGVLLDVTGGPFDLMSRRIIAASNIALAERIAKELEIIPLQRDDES
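In this qHTS, compounds (final up to 46 uM) act on CHO-M1 cells that are then activated through the M1 receptor with carbachol, in pH 7.4 buffer containing 50 mM LiCl, for 30 min. IP1 accumulation is quantified by the IP-One immunoassay.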
The depositor's hits bear a star; ? = inconclusive; . = no result given; [ ] = another dose, or the depositor's remark. Unless noted, calls follow the shape of the dose curve; as a rule, active = well fitted inhibition curve with a large enough effect (not every such curve was filed as active); inconclusive = small, poorly fitted or top-dose-only effect, or another doubt; inactive = no such curve, though single readings can be large or run the other way. Unless noted, % is scaled to controls: 0 for no effect and ±100 for the full control effect.

SMILES	PNC assembly inh	Luc counter	ALDH1A1 inh	Lamin A splicing	HPGD block	IMPase cell inh
CS(=O)(=O)N(CC(=O)NCCSCc1ccccc1)c1ccccc1	.	-4%	28µM*	.	.	.
C[C@H](N=C(NC#N)Nc1ccncc1)C(C)(C)C	.	-1%	-5%	?	-28%	2
Cc1cccc(NC(=O)Cn2cnc3c(oc4nc5c(cc43)COC(C)(C)C5)c2=O)c1	17	2%	4%	-9%	-18%	6
CC(C)(C)NC(=O)C(c1ccncc1)N(C(=O)c1csnn1)C1CC1 (stereo not given)	?	0%	10µM*	-2%	-6%	4
CC(C)CC(C(=O)NCCc1ccccc1)N1Cc2ccccc2C1=O (stereo not given)	.	.	.	-6%[46 µM]	.	.
O=C(Nc1ccc2c(c1)OCO2)C1CCCN1C(=O)Nc1ccccc1F (stereo not given)	-84*	-2%	?	18%	-11%	-3
CN1CCN(c2ncc3nc(-c4cccs4)c(=O)n(CCc4ccccc4)c3n2)CC1	.	.	?	7%	.	.
COCCNC(C(=O)Nc1ccc([N+](=O)[O-])cc1Br)c1ccccc1 (stereo not given)	-7	-1%	13µM*	?	-16%	.
NNC(=O)CSc1nc(-c2ccccc2)nc2c1CCCC2	.	5%	2µM*	-4%[46 µM]	.	.
Cc1nc2scc(C)n2c(=O)c1S(=O)(=O)Nc1cccc(C(F)(F)F)c1	.	.	.	.	.	0
Cc1ncoc1C(=O)N1CCCC(C(=O)c2cccc(OC(C)C)c2)C1 (stereo not given)	.	-4%	25µM*	.	.	.
Cc1ccc(C(C)C)c(OCc2ccc(C(=O)N/N=C/c3ccc(O)cc3O)cc2)c1	-89*	2%	4%	?	-13%	0
COc1cccc(CNC(=O)c2ccc(S(=O)(=O)N3CCCC3)cc2)c1	40	-3%	13µM*	0%	-5%	6
NCC(=O)Nc1ccccc1	.	1%[7.66 µM]	3%[13.5 µM]	.	-4%	.
Cc1ccc(S(=O)(=O)NCCOc2nc(N(C)C)nc(N3CCOCC3)n2)cc1	-93*	2%	13%	13%	-8%	3
Cc1cc(C)nc(-n2nc(C)cc2NC(=O)CNCc2ccccc2)n1	31	-7%	8.9µM*	-1%	-11%	-12
Cc1cccc(CN2CCC(CNC(=O)CCNC(=O)Cn3ccc4ccccc4c3=O)CC2)c1	?	9%	9%	-3%	-2%	-1
Cc1ccc(-c2nn(-c3ccccc3)c3[nH]c(=O)c(CNCc4ccccc4)cc23)cc1	87	2%	?	?	-23%	-1
O=C(CCn1c(=S)[nH]c2ccccc2c1=O)N1CCOCC1	12	1%	2%	5%	-14%	7
Cc1ccc2c(c1)C(c1ccc(F)cc1)N(C(=O)c1cc3ccccc3oc1=O)CC(=O)N2 (stereo not given)	-89*	11%	?	?	-6%	.
CN(C)c1ccc(-c2ccc3ncnc(NC4CC4)c3c2)cc1	.	.	1%	?	.	.
Fc1cccc(Nc2nc(Cl)nc(Cl)n2)c1	.	3%	-9%	-6%[46 µM]	.	.
Cc1ccc(CN2CCCn3nc(C(=O)NCc4ccc(N(C)C)cc4)cc3C2=O)cc1	.	.	.	9%[46 µM]	.	.
Nc1cc(-c2ccco2)no1	-10	-8%	4.5µM*	17%	-15%	-3
Cc1cc(-c2ccccc2)c(C#N)c(SCC(N)=O)n1	13	-6%	13µM*	10%	-13%	0
SMILES	PNC assembly inh	Luc counter	ALDH1A1 inh	Lamin A splicing	HPGD block	IMPase cell inh
CCOC(=O)N1CCN(C(=O)C2CCC(CNS(=O)(=O)c3ccccc3)CC2)CC1 (stereo not given)	-28	-5%	?	13%	-5%	-1
CCOc1cc(NC(=S)Nc2cccc(C)c2)c(OCC)cc1NC(=O)CC(C)C	?	-5%	-16%	?	-1%	3
O=C(O)Cc1c[nH]c2ccc(F)cc12	.	-3%[7.66 µM]	9%[13.5 µM]	.	-8%	.
CC(C)(C)OC(=O)NCCCCC1=CC2=CC(=O)C(C)(OC(=O)CCc3ccccc3)C(=O)C2=CO1 (stereo not given)	.	0%	11%	.	-11%	.
COc1ccc(-c2cc(-c3ccccc3)c(C#N)c(S(C)=O)n2)cc1 (stereo not given)	37	-4%	?	?	?	6
O=C(CSc1ncnc2nc[nH]c12)Nc1ccccc1C(F)(F)F	?	7%	0%	4%	8.9µM*	5
O=c1c2ccccc2c2ccccc2c(=O)n1-c1cc2c3ccccc3ccc2c2ccccc12	.	-2%[7.66 µM]	0%[13.5 µM]	.	-6%	.
CCN=C1NN=C(c2ccc(C)cc2)CS1	32	-14%	25µM*	10%	28µM*	-20
CCOc1ccccc1N1CCN(S(=O)(=O)c2cc(C)ccc2OC)CC1	.	-4%	-17%	.	.	.
COc1ccc(NC(=O)COC(=O)Cc2ccccc2[N+](=O)[O-])cc1OC	.	3%	14µM*	.	.	.
Cc1ccc(-c2c3c(=O)n(C)c(=O)n(C)c3c3c(C(F)(F)F)nc4ccccc4n23)cc1	.	.	.	.	.	4
CCCCNC(=O)C(CC)Sc1nnc(-c2ccc(OC)c(OC)c2)c(-c2ccc(OC)c(OC)c2)n1 (stereo not given)	.	.	.	-5%[46 µM]	.	.
O=C(O)CN1C(=O)/C(=C/c2ccsc2)SC1=S	.	-1%	-11%	-11%[46 µM]	.	.
COC(=O)C(Cc1ccccc1)NC(=O)C(CC(C)C)NC(=O)OC(C)(C)C (stereo not given)	-112*	2%	1%	2%	-3%	.
COc1ccc(-c2coc3cc4oc(=O)cc(-c5ccccc5)c4cc23)cc1F	-111*	-1%	5%	-23%	?	6
